# From PubChem BioAssay AID1851 (National Center for Advancing Translational Sciences (NCATS), 2009)
# In all, about 16,000 compounds went through this assay and about 5,100 (32%) were called active. Inconclusive results (about 25%) are left out. Some of the results follow. Unmarked numbers belong to inactive results. Calls come from the whole dose curve; as a rule, active = well fitted curve in the direction sought with a large enough effect; inconclusive = small, poorly fitted or top-dose-only effect, or effect the other way; inactive = no such curve, though single readings can be large or run the other way.
# Biological target: Cytochrome P450 3A4 (Homo sapiens) (UniProt P08684)
# Sequence (P08684 whole entry, looked up): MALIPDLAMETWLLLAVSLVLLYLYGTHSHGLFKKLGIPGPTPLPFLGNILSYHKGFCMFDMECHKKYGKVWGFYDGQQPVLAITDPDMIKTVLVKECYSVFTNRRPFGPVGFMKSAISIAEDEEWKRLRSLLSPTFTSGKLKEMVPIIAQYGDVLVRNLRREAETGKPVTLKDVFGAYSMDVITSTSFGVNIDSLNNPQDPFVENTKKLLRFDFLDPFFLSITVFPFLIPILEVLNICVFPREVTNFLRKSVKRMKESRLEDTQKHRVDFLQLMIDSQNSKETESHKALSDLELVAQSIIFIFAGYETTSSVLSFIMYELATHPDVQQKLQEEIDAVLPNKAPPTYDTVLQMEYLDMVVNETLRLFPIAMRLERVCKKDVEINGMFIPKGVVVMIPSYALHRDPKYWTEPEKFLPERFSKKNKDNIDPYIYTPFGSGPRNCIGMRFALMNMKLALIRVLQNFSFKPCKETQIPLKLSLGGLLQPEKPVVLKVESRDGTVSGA
# Assay: Cytochrome panel assay with activity outcomes
# Details: recombinant CYP, pro-luciferin dealkylation, luminescence, p450-cyp3a4; series mostly up to 57.1 µM; activity, negative = inhibition: at the top concentration
# % is set by controls: 0 for no effect and ±100 for the full control effect.
Compound,AC50,"activity, negative = inhibition"
COCC(=O)N1CCC2(CCCN(Cc3cc(C(F)(F)F)cc(C(F)(F)F)c3)C2)CC1,20 µM (active),–
COc1ccccc1CNC(=O)c1cc2c(C)nn(Cc3ccc(F)cc3)c2s1,2.82 µM (active),–
c1ccc(CSc2nnc(-c3sccc3-n3cccc3)o2)cc1,15.8 µM (active),–
CC1(C)CC(=O)C/C(=N/NC(=O)CCCOc2ccc(Cl)cc2Cl)C1,–,-15.2% [at 2.29 µM]
CN(C)c1ncc2nc(-c3ccccc3)c(=O)n(C)c2n1,inactive,–
COC(=O)c1cc(C#N)c(Oc2ccc(OC)cc2)nc1C,14.1 µM (active),–
C=C(C)[C@H]1CC=C(C)/C(=N/NC(=O)CNc2ccccc2OC)C1,10 µM (active),–
COc1ccc(C(=O)N2CCC[C@@]3(CCN(C(=O)Nc4ccccc4)C3)C2)cc1,15.8 µM (active),–
Cc1cc(Cl)ccc1OCC(=O)NCc1ccncc1,1.41 µM (active),–
Cc1nn2c3c(cnc2c1-c1ccccc1)C(=O)CC(c1ccccc1)C3 (stereo not drawn),–,-7.16%
COc1ccc(CN2CN(c3ccc(Cl)cc3)C(=O)N(n3cnnc3)C2)cc1,14.1 µM (active),–
COC(=O)[C@@]1(Cc2ccccc2)[C@H]2c3cc(C(=O)N4CCCC4)n(Cc4ccsc4Br)c3C[C@H]2CN1C(=O)c1ccccc1,3.98 µM (active),–
O=C(NCc1ccccc1)C(c1cccs1)N(Cc1cccs1)C(=O)c1cnccn1 (stereo not drawn),0.891 µM (active),–
Cn1c(=O)c2[nH]c(CCC(=O)O)nc2n(C)c1=O,–,-3% [at 11.4 µM]
Cc1cc(C(F)F)n2ncc(C(=O)NCc3ccccc3C(F)(F)F)c2n1,–,8.24%
Cc1cccn2c(=O)c(/C=N/O)c(N3CCCC3)nc12,12.6 µM (active),–
CCN(CC)c1nc2ccccc2[nH]1,–,-13.8%
OCCN=C1CCCc2c1[nH]c1ccc(Br)cc21,–,-11%
N[C@H](C(=O)O)c1ccc(O)c(C(=O)O)c1,–,-10.6%
CCc1nn(C)c(-c2n[nH]c(=S)n2N)c1Cl,inactive,–
CCCNC(=O)OC[C@H]1O[C@@H](CCO/N=C2/[C@H]3O[C@@H]3[C@@H](O)[C@H]3[C@H]2CCn2c(=O)n(-c4ccccc4)c(=O)n23)C=C[C@@H]1Oc1ccc(OC)cc1,3.16 µM (active),–
Cc1noc(C)c1C(=O)N1CCC[C@@]2(CCN(c3ncccn3)C2)C1,–,-27.9%
O=[N+]([O-])c1c(NCCO)cc(Sc2nc3ccccc3s2)c2nonc12,25.1 µM (active),–
O=C(c1cnccn1)N1CCC[C@@]2(CCN(Cc3cc(C(F)(F)F)cc(C(F)(F)F)c3)C2)C1,7.94 µM (active),–
CCCCNC(=S)NNC(=O)CCn1nc(C)c(Br)c1C,4.47 µM (active),–

Compound,AC50,"activity, negative = inhibition"
COCCn1c(=O)c(-c2ccc(F)cc2)nc2cnc(N(C)C)nc21,–,-3.27%
COc1ccc(N2CCN(C(=N)/C(C(C)=O)=C(\C)O)CC2)cc1,–,-4.11% [at 2.29 µM]
CN(CCc1ccccn1)Cc1ccc(Cl)cc1Cl,7.94 µM (active),–
O=C(O)c1cccc(C(=O)O)c1S(=O)Cc1ccccc1 (stereo not drawn),–,-7.75% [at 11.4 µM]
CCn1c(SCC(=O)Nc2sc3c(c2C(N)=O)CCC(C)C3)nnc1-c1ccco1 (stereo not drawn),7.08 µM (active),–
CC(=O)N1c2ccc(S(=O)(=O)CCC(=O)O)cc2CC1C (stereo not drawn),–,-7.01%
CCOC(=O)c1c(NC(=O)CSc2nnc(C)s2)sc2c1CCCCC2,–,-23.9% [at 2.29 µM]
O=C(Cn1cnc2ccccc21)NC(c1ccccc1)c1ccccc1,7.94 µM (active),–
COc1cccc([C@H](O)Cn2cc(-c3ccc(CON=C(C)C)cc3)nn2)c1,–,-19.8% [at 11.4 µM]
O=C(O)C1CCN(c2ncccn2)CC1,–,-12.1%
Cc1ccc(Nc2c([N+](=O)[O-])ccc3c2=NC2(CCCCC2)N=3)cc1,7.08 µM (active),–
CCC(NC(=O)c1ccccc1NC(=O)c1ccco1)C(=O)NC1CCCCC1 (stereo not drawn),6.31 µM (active),–
O=C(CN1CCCCC1)Nc1nnc(-c2ccc([N+](=O)[O-])cc2)s1,7.94 µM (active),–
CCCc1cc(=O)oc2c(CN3CCOCC3)c(O)ccc12,–,1.81% [at 2.29 µM]
CCCOc1cc(N)ccc1C(=O)OCCN(CC)CC,inactive,–
Cc1nc2cncnc2n(Cc2ccccc2)c1=O,–,0.371%
O=C1C=C[C@@H](O)[C@H]2[C@@H]3C(=O)N(c4cccc(Oc5ccccc5)c4)C(=O)[C@@H]3CC[C@H]12,–,-11.6% [at 11.4 µM]
CO[C@]1(NC(=O)Cc2cccs2)C(=O)N2C(C(=O)O)=C(COC(N)=O)CS[C@H]21,–,-15.5% [at 25.6 µM]
N#CC(=C1CCCC1)c1nc(-c2ccccc2)cs1,15.8 µM (active),–
COc1cccc(Cn2c(NCc3cccnc3)nc3c2c(=O)n(C)c(=O)n3C)c1,3.16 µM (active),–
CNC(C)c1cc(OC)ccc1OC (stereo not drawn),–,-18.8%
Cc1cc(C)c(S(=O)(=O)n2ccc(-c3ccc(OCCN(C)c4ccccn4)cc3)n2)c(C)c1,2.24 µM (active),–
CC1CCN(C(=O)CN(C)S(=O)(=O)c2cccc3nsnc23)CC1,3.55 µM (active),–
O=C(NCc1ccccc1Cl)C1CCN(S(=O)(=O)N2CCC3(CC2)OCCO3)CC1,14.1 µM (active),–
Cc1noc(C)c1-c1cc(N(C)Cc2ccco2)ncn1,–,-29.1%

Compound,AC50,"activity, negative = inhibition"
CN1CC[C@@]2(CCCN(C(=O)c3cccc(F)c3)C2)C1,–,-27.3%
Cc1cccc(CNc2ncnc3ccc(-c4cccc(C#N)c4)cc23)c1,–,-94.6%
COc1ccc(O[C@H]2C=C[C@@H](c3ccccc3)O[C@@H]2CO/N=C(\C)CCN2CCCc3nc(C)c(C)cc32)cc1,3.16 µM (active),–
O=C(Nc1cccc(NC(=O)N2CCN(c3ccccc3)CC2)c1)N1CCN(c2ccccc2)CC1,6.31 µM (active),–
COc1ccccc1C(=O)Nc1cc2c(ccc3ccccc32)oc1=O,–,-6.45%
O=S(=O)(c1cnccc1N1CCN(CCO)CC1)N1CCCC1,3.98 µM (active),–
C=CCSc1nnc2c(n1)OC(c1c(C)[nH]n(-c3ccccc3)c1=O)Nc1ccccc1-2 (stereo not drawn),14.1 µM (active),–
COC(=O)C1CCN(CC(=O)Nc2sc3c(c2C#N)CCC3)CC1,–,-27.9%
COCCCNC(=O)c1c(N)n(/N=C/c2ccccn2)c2nc3ccccc3nc12,4.47 µM (active),–
COc1ccc2nc3cc(Cl)ccc3c(Nc3ccc(O)c(CN4CCN(C)CC4)c3)c2c1,–,2.77% [at 11.4 µM]
CCCNC(=O)OC[C@@H]1O[C@H](CCO/N=C\C[C@H]2C=C[C@H](OC(C)=O)[C@@H](COC(C)=O)O2)C=C[C@@H]1Oc1ccc(OC)cc1,3.98 µM (active),–
O=C1CS/C(=C\[N+](=O)[O-])N1c1ccc(OC(F)(F)F)cc1,–,-23.8%
C=CCNc1oc(/C=C/c2ccccc2)nc1C#N,15.8 µM (active),–
Cc1nc(SC(C(=O)c2ccccc2)c2ccccc2)n[nH]1 (stereo not drawn),7.08 µM (active),–
O=[N+]([O-])c1ccccc1N=Nc1c(O)[nH]c2ccc(S(=O)(=O)O)cc12,–,-6.01% [at 11.4 µM]
COc1ccc(CCNC(=O)CCN2C(=O)C(C)Oc3ccc(C)cc32)cc1OC (stereo not drawn),1.78 µM (active),–
O=C(O)CN(CCN(CC(=O)O)CC(=O)O)CC(=O)O.[Mn],–,1.35% [at 11.4 µM]
Cc1c(NC(=S)/C=C2\N(C)c3ccccc3C2(C)C)c(=O)n(-c2ccccc2)n1C,5.62 µM (active),–
O=C(NCCCN1CCCCCC1)[C@@H](c1ccccc1)C1CCCCC1,3.98 µM (active),–
COc1ccc(OC)c(NC(=O)c2c3c(nc4ccccc24)CCC3)c1,7.08 µM (active),–
O=C(O)[C@@H]1[C@@H](C(=O)NCc2cccnc2)[C@@H]2C=C[C@@H]1O2,–,-21.1% [at 11.4 µM]
COc1cc(Cn2cnnn2)ccc1O,–,-9.86%
OC(COCc1ccccc1)Cn1cnc2ccccc21 (stereo not drawn),3.98 µM (active),–
O=C(NCCc1ccc(Cl)cc1)c1ncn[nH]1,–,-0.238% [at 2.29 µM]
OC[C@@H]1O[C@H](n2cnc3c(/C=C(\O)c4ccccc4)ncnc32)[C@H](O)[C@@H]1O,–,-15.3% [at 11.4 µM]

Compound,AC50,"activity, negative = inhibition"
COc1ccc(S(=O)(=O)Nc2ccc(S(=O)(=O)N3CCCCC3)cc2)cc1C,–,-19.1% [at 2.29 µM]
CC(=O)Nc1ccc(S(=O)(=O)c2ccc(N)cc2)cc1,–,-19.3% [at 11.4 µM]
O=C(N/N=C1/C[C@@H](O)[C@@H](O)[C@@H]2[C@@H]3C(=O)N(Cc4ccccc4)C(=O)[C@H]3CC[C@H]12)OCc1ccccc1,–,-21.6% [at 11.4 µM]
O=C(CNC(=O)c1cccs1)NCC(=O)OCc1ccc(Cl)cc1Cl,7.08 µM (active),–
O=C(NCC1CCC(C(=O)O)CC1)OCc1ccccc1 (stereo not drawn),–,-20.2%
Cc1noc(NS(=O)(=O)c2ccc(N/C=C/C(=O)c3ccc4c(c3)OCO4)cc2)c1C,11.2 µM (active),–
Cc1oc(=O)c(NC(=O)c2ccccc2)cc1C(=O)c1ccccc1,7.94 µM (active),–
COc1cccc(Nc2ncc3nc(-c4ccc(F)cc4)c(=O)n(C)c3n2)c1,–,-16.2%
Cc1cc2c(nc1C)CCCCN2C[C@H](C)O/N=C\[C@@H](C)[C@H](OCc1ccccc1)C(C)C,3.98 µM (active),–
Cc1nc(N/N=C/c2ccccc2)nc(N(C)c2ccccc2)c1[N+](=O)[O-],7.08 µM (active),–
Cc1ccc(-c2ccc(/C=N\NC(=O)c3cc4c(ccc5ccccc54)o3)o2)cc1[N+](=O)[O-],–,-21.4%
CCCCn1cnc2c(cnn2-c2ccc(F)cc2)c1=O,–,-2.78%
CCOC(=O)c1cc2sc(C)cc2n1CCCN1C(=O)c2ccccc2C1=O,3.16 µM (active),–
Oc1ccc2ccccc2c1C=NCc1c(O)ccc2ccccc12,–,-15.3% [at 11.4 µM]
C1CCC(N=C(NC23CC4CC(CC(C4)C2)C3)N2CCOCC2)CC1,–,-18.1%
S=C(NCc1ccco1)N1CCN(C(c2ccccc2)c2ccccc2)CC1,12.6 µM (active),–
O=c1ccc(NS(=O)(=O)c2ccc(Cl)cc2)cn1Cc1ccc(Cl)c(Cl)c1,5.62 µM (active),–
O=C(NCc1ccc2c(c1)OCO2)C1CC(c2cccc(Br)c2)=NO1 (stereo not drawn),0.708 µM (active),–
CCOC(=O)c1nnn(-c2nonc2N)c1-c1ccc(C)cc1,–,-14.1% [at 2.29 µM]
CCCC1CCC(c2ccc(C(N)=O)cc2)CC1 (stereo not drawn),–,-23.3%
Clc1cnccn1,–,1.91% [at 25.6 µM]
COc1ccccc1Cn1c(=S)[nH]c2cc(C(=O)N3CCN(C)CC3)ccc2c1=O,–,12.8%
COC(=O)C/C=C\[C@@H](C)[C@@H](/C=N\O[C@@H](C)c1cn([C@H](CO)Cc2ccccc2)nn1)OC,3.98 µM (active),–
